Consider 59 compounds from PubChem BioAssay AID651814 (National Center for Advancing Translational Sciences (NCATS), 2012).

Structures are written as SMILES. Among all 2,100 compounds or so, about 590 (28%) were called active. Another 42% or so got no clear call; they are omitted. This is one part of the list. A number with no mark means an inactive call. Calls come from the whole dose curve; as a rule, active = well fitted inhibition curve with a large enough effect; inconclusive = small, poorly fitted or top-dose-only effect; inactive = flat fitted curve, though single readings scatter.
Potency is the fitted concentration of half-maximal effect.

Sequence of DNA dC->dU-editing enzyme APOBEC-3F (Homo sapiens) (Q8IUX4 whole entry, looked up): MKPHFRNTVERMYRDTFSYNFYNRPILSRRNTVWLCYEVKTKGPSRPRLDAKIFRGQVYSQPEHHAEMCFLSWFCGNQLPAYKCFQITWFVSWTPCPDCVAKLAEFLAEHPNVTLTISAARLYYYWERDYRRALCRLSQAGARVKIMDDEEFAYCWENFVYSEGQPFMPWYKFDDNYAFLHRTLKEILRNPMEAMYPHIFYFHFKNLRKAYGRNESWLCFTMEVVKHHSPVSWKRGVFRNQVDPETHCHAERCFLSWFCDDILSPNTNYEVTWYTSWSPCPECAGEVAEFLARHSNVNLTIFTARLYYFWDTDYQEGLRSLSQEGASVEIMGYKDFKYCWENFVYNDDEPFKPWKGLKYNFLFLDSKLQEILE

This experiment addresses DNA dC->dU-editing enzyme APOBEC-3F (Homo sapiens) (UniProt Q8IUX4). Nature of the experiment: qHTS for inhibitors of Vif-A3F interactions: Cherry picks.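 For max response: % of control where 0% means no effect; active compounds raise eYFP fluorescence by blocking Vif-driven A3F loss.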 Note: nearly all actives have a fitted effect of over 70% in size. Conditions: HeLa A3F-eYFP + Vif (tagged APOBEC3F with the HIV-1 protein that degrades it), eYFP fluorescence, 24 h. The text has this:
The recent discovery and characterization of host restriction factors, which provide a potent defense to invading retroviruses, has provided new targets for antiviral drug development. APOBEC3G (A3G) and APOBEC3F (A3F) are potent cytidine deaminases that block HIV-1 replication; HIV-1 expresses the Vif protein, which counteracts A3G and A3F by binding to them and inducing their proteasomal degradation. The Vif-A3G and Vif-A3F interactions provide two potential targets for development of small molecules which can interfere with the ability of Vif to degrade A3G or A3F. […] To identify inhibitors that can interfere with Vif mediated degradation of A3G and A3F, we have developed Hela cell lines that stably express A3G or A3F tagged with eYFP at the C-terminal end (A3G-eYFP or A3F-eYFP, respectively) and Vif. In the absence of an inhibitor, Vif induces degradation of A3G-eYFP and A3F-eYFP, and the cells are not fluorescent. In the presence of an inhibitor, it is expected that Vif will be unable to degrade A3G-eYFP and/or A3F-eYFP, resulting in an increase in yellow fluorescence. In this assay, Vif A3F was screened against the cherry picks ordered from the MLSMR. NIH Chemical Genomics Center [NCGC] NIH Molecular Libraries Probe Centers Network [MLPCN] MLPCN Grant: MH093245 Assay Submitter (PI): Vinay Pathak, National Cancer Institute
A3F-Vif cells were harvested from T225 flask and resuspended in phenol free OPTI-MEM medium with 5% FBS. Then 5 uL of 140,000 cells/mL resuspended cells was dispensed into each well of low base Aurora COC 1,536-well plates (black walled, clear bottom) using a Multidrop Combi dispenser. After overnight culture at 37 deg C with 5% CO2, a total of 23 nL of compounds at 5 selected concentrations from the NPC or positive control (2 mM stock of MG132) in DMSO was transferred to each well of the assay plate using a pintool (Kalypsys, San Diego, CA), and the plates were further incubated at 37 deg C with 5% CO2 for 24 hours. After that, the plates were measured on Acumen Explorer (TTP Lab Tech). The fluorescence was detected by 488 nm/Ex and […].
On the technique in general: In qHTS, concentration-response curves come from the screen itself.
On to `COc1ccc(NC(=O)/C(C#N)=C\C=C\c2ccco2)cc1`, for which the max response was -29.2%.
For `O=C(NCc1ccccc1)c1cccc2c1C(=O)c1ccc(/C=C/c3ccccc3)cc1S2(=O)=O`, the Potency was 16.4 µM (active).
As to `N#CC(C(=S)Nc1ccccc1)c1nc2ccccc2[nH]1` (centres undefined), the max response is -16.9%.
As to `CCOC1=C/C(=C/c2c(N)n3nc(-c4ccccc4)sc3nc2=O)C=CC1=O`, the max response is 3.18%.
As for `CC1(C)COC(Cn2c3ccccc3c3ccccc32)O1` (centres undefined), the max response was -25.3%.
Still for that read-out and setting: as for `Cc1cc(C)c(C(=O)N(CCN(C)C)CC2CCCN(Cc3ccccc3F)C2)o1` (centres undefined), the figure is 2.52%.
`CN(C)c1ccc(/C=C(/C#N)C(=O)Nc2nc3c(s2)CCN(Cc2ccccc2)C3)cc1`: the Potency was 0.704 µM (active).
On to `CCc1ccc(NC(=O)c2sc3nc(C)c(C(=O)Nc4ccc(C)cc4C)c(-c4ccco4)c3c2N)cc1`, for which the Potency is 23.1 µM (active).
With `CCN1CCc2nc3sc(C(=O)c4ccccc4)c(N)c3cc2C1`, the Potency was 16.4 µM (active).
For the compound `C/C(=N/Nc1ccc([N+](=O)[O-])cc1)c1c[nH]c2ccccc12`, the Potency is 9.2 µM (active).
On to `COc1ccc(NS(=O)(=O)c2cc([N+](=O)[O-])ccc2N/N=C/c2c(C)[nH]c3ccccc23)cc1`, for which the Potency is 16.4 µM (active).
Turning to `S=C(Nc1cccc2ccccc12)NN1CCCCCC1`, the max response was 0.0404%.
For the compound `CC(=O)c1cccc(-c2ccnc3c2CC(C(=O)Nc2ccc(Cl)cc2)O3)c1` (centres undefined), the max response was -28.2%.
With `Cn1c(=O)c(N)c2c3c(c(Br)ccc31)C(=O)c1ccccc1-2`, the max response is 0.0476%.
Consider `N=c1n(CC(=O)c2ccc([N+](=O)[O-])cc2)c2ccccc2n1Cc1ccccc1`, for which the Potency was 14.6 µM (active).
As for `CC1C/C(=C/c2cccs2)C(=O)/C(=C/c2cccs2)C1` (centres undefined), the max response was -0.33%.
As to `N#C/C(=C/c1ccc(-c2ccc([N+](=O)[O-])cc2)o1)C(=O)Nc1nc(-c2cccs2)cs1`, the max response is -8.39%.
Consider `CC1(C(=O)NCc2cccs2)Cc2c(-c3ccc(C(N)=O)cc3)ccnc2O1` (centres undefined), for which the max response is -27%.
Turning to `COc1cc(N2CCCC2)c(OC)cc1/C=C(/C#N)c1ccc(F)cc1`, the Potency was 20.6 µM (active).
On to `COc1cccc(Nc2nc(Nc3ccc(Cl)c(C(=O)O)c3)nc(C)c2[N+](=O)[O-])c1`, for which the max response is -16.3%.
As for `CCN(CCCN(C)C)c1ccc(/C=C/c2ccnc3ccccc23)cc1`, the Potency was 18.4 µM (active).
Regarding `Cc1ccc(Cl)cc1NC(=O)Nc1cn(CC(C)C)c(=O)c2ccccc12`, the max response was -13.3%.
As for `CCOC(=O)c1cc2n(c1N)-c1ccccc1C2=O`, the max response is -16.6%.
`Cc1ccc2nc(NS(=O)(=O)c3ccc(Cl)cc3)c(Nc3ccc(C(=O)O)cc3)nc2c1`: the max response is -8.36%.
As to `CCCCOc1nc2ccccc2nc1NS(=O)(=O)c1ccc(F)cc1`, the max response was 5.01%.
With `COc1cc(CNCCSc2nnnn2C)ccc1OCc1c(F)cccc1Cl`, the max response is -4.2%.
With `Cc1ccc(NC(=O)c2ccc(NCC3CCCO3)c([N+](=O)[O-])c2)cc1Cl` (centres undefined), the Potency is 20.6 µM (active).
As to `COc1c(-c2ccc(O)c(O)c2)oc2cc(O)cc(O)c2c1=O`, the Potency is 14 µM (active).
Turning to `CCN(CC)c1nc2ccccc2nc1C(C#N)C(=O)NCCc1ccccc1` (centres undefined), the Potency was 3.66 µM (active).
With `COc1ccc(C(=O)c2sc3nc4c(c(C(F)(F)F)c3c2N)CN(C(C)=O)CC4)cc1OC`, the Potency was 23.1 µM (active).
On the same count and under the same terms, the result for `CN(C)c1ccc(/C=C/c2ccnc3c(N)cccc23)cc1` reads 16.4 µM (active).
For `CCOC(=O)CSc1nc2c(c(=O)[nH]1)C(C)(CC)Cc1ccccc1-2` (centres undefined), the Potency is 8.2 µM (active).
`O=S(=O)(Nc1nc2ccccc2nc1OCC(F)(F)F)c1cccs1`: the max response was -0.45%.
`CCn1c(O)c(/C=N/NC(=O)c2ccncc2)c(=O)n(CC)c1=S`: the max response is -6.26%.
On to `CCN(CC)c1ccc(/C=C/c2cc(-c3ccccc3)c3ccccc3n2)cc1`, for which the Potency is 5.59 µM (active).
With `Cc1nc2c3cc(F)ccc3n(Cc3ccccc3F)c2s1`, the Potency was 14 µM (active).
Turning to `COc1ccccc1NS(=O)(=O)c1cc([N+](=O)[O-])ccc1N/N=C/c1sc(N2CCOCC2)nc1-c1ccccc1`, the Potency was 2.06 µM (active).
On to `CCOC(=O)N1CCC(Nc2nc3ccccc3nc2NS(=O)(=O)c2ccc(Cl)cc2)CC1`, for which the max response is -1.97%.
With `COc1cc(/C=C2\SC(=S)N(NC(=O)c3ccccc3O)C2=O)ccc1O`, the max response was -22.7%.
For `COc1ccc(N=Cc2c(O)n(-c3cccc(C)n3)c(=O)c3ccccc23)c(OC)c1`, the Potency was 13 µM (active).
For `Oc1sc(C=Nc2ccc(F)cc2)c2ccccc12`, the Potency was 4.11 µM (active).
For the compound `N#CC1CC(c2ccccc2)Nc2cc(Cl)ccc2N1` (centres undefined), the max response was -26.3%.
Take `Cc1ccc2nc(/C(C#N)=C/c3ccc(-c4cccc(Cl)c4)o3)[nH]c2c1`: the Potency is 4.61 µM (active).
For `CCOc1ccc(Br)cc1C1C(C(=O)OC)=C(N)Oc2cc(N(C)C)ccc21` (centres undefined), the max response is -21.7%.
For `CC(C)n1c(O)c(N=Nc2ccc(Cl)nn2)c2ccccc21`, the Potency is 20.6 µM (active).
For the compound `CCOC(=O)c1c(C)sc(-c2c(-c3ccccc3)[nH]c3[nH]c(=O)[nH]c(=O)c23)c1O`, the max response is -22.6%.
Regarding `O=C(NC1CC1)c1cccc2c1C(=O)c1ccc(N3CCC(Cc4ccccc4)CC3)cc1S2(=O)=O`, the Potency is 20.6 µM (active).
As for `COc1cc(/C=N/Nc2cc(C)nc(NS(=O)(=O)c3ccccc3)n2)ccc1O`, the max response was 2.36%.
Same read-out and setting: as for `Cc1cc(C)nc(NC(=S)Nc2cccc(Cl)c2Cl)c1`, the figure is -10.1%.
`COC(=O)Cn1c(C)c(/C=C/c2cc[n+](C)cc2)c2ccccc21`: the Potency is 18.4 µM (active).
For the compound `CCN(CC)c1ccc(/C=C/c2ccnc3ccccc23)cc1`, the Potency is 6.51 µM (active).
`Cc1cc(C)cc(NC(=S)NC(=O)C2CC2)c1`: the max response was -4.35%.
Consider `COCc1cc(C)nc(SCC(=O)Nc2ccc3[nH]c(=O)[nH]c3c2)c1C#N`, for which the max response was 0.302%.
With `CCOC(=O)c1c(Nc2ccc(Cl)cc2)sc(/C=C2\C=Nc3ccccc32)c1O`, the Potency is 14.6 µM (active).
For `COc1cccc(C2CC(c3ccccc3)=NN2S(=O)(=O)c2ccc(C)cc2)c1OC` (centres undefined), the max response was -28.4%.
Same read-out and setting: as for `Cc1cccc(C)c1NC(=S)NC(C)CCc1ccccc1` (centres undefined), the figure is 1.36%; as for `O=S(=O)(N=C1C=CC(=NS(=O)(=O)c2ccccc2)c2ccccc21)c1ccccc1`, -24.1%.
Take `CCOc1ccc(NC(=O)/C(C#N)=C/c2ccc(N3CCCC3)c(C)c2)cc1`: the Potency was 1.03 µM (active).
For `CCN(CC)c1nc(C=Cc2ccc(N(C)C)cc2)c2nccnc2n1`, the Potency is 1.84 µM (active).
